# Measurements from article PMC4336329 (PLoS ONE, 2015).
# Out of some 310,000 compounds screened, about 14,000 (4.5%) showed an effect of 50% or more. The effect is printed as a negative number. The list comes from a sample in which strong results are over-represented; it also holds similar structures and randomly drawn compounds.
# Biological target: human ether-à-go-go-related gene (hERG) potassium channel (human, UniProt Q12809)
# Test: primary screen, population patch clamp on CHO cells stably expressing hERG; higher = less effect of the substance
# 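Further: peak tail current of the secondary pulse compared with the same well before compound.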
# human ether-à-go-go-related gene (hERG) potassium channel, sequence (Q12809 whole entry, looked up): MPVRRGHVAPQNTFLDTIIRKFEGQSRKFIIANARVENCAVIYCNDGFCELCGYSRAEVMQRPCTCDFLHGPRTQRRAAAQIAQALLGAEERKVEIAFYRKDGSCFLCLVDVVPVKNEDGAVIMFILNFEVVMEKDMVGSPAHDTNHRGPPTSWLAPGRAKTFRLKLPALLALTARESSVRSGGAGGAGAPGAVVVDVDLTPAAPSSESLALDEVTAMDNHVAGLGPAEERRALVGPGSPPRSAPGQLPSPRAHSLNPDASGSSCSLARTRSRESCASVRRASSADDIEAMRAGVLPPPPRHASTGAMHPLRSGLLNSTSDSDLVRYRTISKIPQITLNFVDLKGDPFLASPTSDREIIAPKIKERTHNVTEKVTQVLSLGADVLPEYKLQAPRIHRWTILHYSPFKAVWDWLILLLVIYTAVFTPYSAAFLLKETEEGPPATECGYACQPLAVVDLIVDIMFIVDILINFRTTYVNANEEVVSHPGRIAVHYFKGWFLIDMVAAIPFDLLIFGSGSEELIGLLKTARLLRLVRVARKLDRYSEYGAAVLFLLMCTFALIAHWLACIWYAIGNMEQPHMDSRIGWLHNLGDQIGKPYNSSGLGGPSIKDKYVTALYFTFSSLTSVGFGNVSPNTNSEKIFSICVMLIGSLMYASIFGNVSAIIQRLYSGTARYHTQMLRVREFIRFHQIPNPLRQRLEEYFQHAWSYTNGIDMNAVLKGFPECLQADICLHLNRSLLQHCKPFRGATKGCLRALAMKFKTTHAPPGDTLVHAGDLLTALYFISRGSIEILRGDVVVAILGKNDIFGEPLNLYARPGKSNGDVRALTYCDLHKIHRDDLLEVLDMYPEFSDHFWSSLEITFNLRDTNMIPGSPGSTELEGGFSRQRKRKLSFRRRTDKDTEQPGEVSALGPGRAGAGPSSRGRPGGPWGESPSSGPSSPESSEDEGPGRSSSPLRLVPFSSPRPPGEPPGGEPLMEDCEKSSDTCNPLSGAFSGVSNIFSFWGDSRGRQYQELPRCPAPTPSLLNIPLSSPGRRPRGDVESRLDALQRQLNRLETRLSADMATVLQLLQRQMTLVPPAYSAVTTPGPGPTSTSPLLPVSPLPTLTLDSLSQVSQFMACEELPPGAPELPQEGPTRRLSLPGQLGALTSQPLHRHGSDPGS
row,Compound,"hERG current change (%, negative = inhibition) at 10uM"
1,O=C(c1cc(COc2ccc(F)cc2Cl)on1)N(Cc1ccncc1)CC1CCCO1 (stereo not drawn),-60.7%
2,CCOc1ccc2[nH]c(=O)c(CN(CC3CCCN3CC)C(=O)NCc3ccccc3)cc2c1 (stereo not drawn),-63.2%
3,CCN1CCN(C(=O)CN(c2cc(OC)ccc2OC)S(C)(=O)=O)CC1,16.2%
4,COc1ccc(-c2nnc(SCc3nc4ccccc4s3)n2C(C)C)cc1,-67.7%
5,CCc1cc(OCCCCNCc2ccccc2)ccc1Cl.O=C(O)C(=O)O,-25.6%
6,CCOc1cc(CN2CCCC(N3CCc4ccccc4C3)C2)ccc1O (stereo not drawn),-21.4%
7,COc1cc(C(=O)NCC(=O)OCCN2C(=O)c3ccccc3C2=O)cc(OC)c1OC,4.2%
8,Cc1nc(NC2CCCCC2)c2nnn(Cc3ccccc3Cl)c2n1,8.09%
9,O=C(COc1ccc(Cl)cc1)N1CCN(Cc2ccc([N+](=O)[O-])cc2)CC1.O=C(O)C(=O)O,-74.2%
10,CC1CCCN(CC(O)COC(c2ccccc2)c2ccccc2)C1 (stereo not drawn),-65%
11,COc1ccc(CCNC(=O)COc2ccc(-c3ccc(C)cc3)cc2)cc1OC,-9.64%
12,O=C1SCCC1NC(=O)C(c1ccccc1)c1ccccc1 (stereo not drawn),3.15%
13,CCCCn1c(SCC(=O)NC2CCS(=O)(=O)C2)nnc1-c1ccc(OC)cc1 (stereo not drawn),-4.68%
14,O=C(NCC1CCN(Cc2ccccc2F)CC1)C1CCCN(c2ncnc3c2nc2n3CCCCC2)C1 (stereo not drawn),-8.94%
15,Cc1ccc(NC(=O)CCNC(=O)c2ccccc2Cl)cc1S(=O)(=O)N1CCOCC1,-8.82%
16,CCN(CCO)C(=O)C12CCC(C)(C(=O)C1)C2(C)C (stereo not drawn),-9.66%
17,CN(C)CC/C=C1\c2cc(Cl)ccc2Sc2cc(F)c(F)cc21.Cl,1.25%
18,CCNC(=S)NC1CC2CCC(C1)N2Cc1ccccc1 (stereo not drawn),-20.3%
19,COc1ccc([C@H]2CC(=O)C=C(c3ccc4ncccc4c3)C2)cc1,-3.25%

row,Compound,"hERG current change (%, negative = inhibition) at 10uM"
1,COc1ccc(NC(=O)CNC(=O)Cn2ccc3ccccc3c2=O)c(OC)c1,15%
2,O=C(NCC(=O)N(c1cnc2ccccc2c1)C(C(=O)NC1CCCC1)c1ccncc1)c1ccco1 (stereo not drawn),8.74%
3,Cc1cc(C)n2cc(CSc3nnc(-c4ccccc4)o3)nc2n1,-38.3%
4,CC(=O)NS(=O)(=O)c1ccc(N/C(N)=N/c2nc(C)cc(C)n2)cc1,13.3%
5,O=C(Cc1ccc(-n2c(=O)c3ccccc3n(Cc3ccc(F)cc3)c2=O)cc1)NCC1CCCO1 (stereo not drawn),-19.6%
6,CCc1ccc(OCC(=O)N2CCN=C2c2ccccc2)cc1,-5.36%
7,COc1cccc(NC(=O)Cc2ccc3ccccc3c2)c1,-7.16%
8,CC(C)N(Cc1nnc(-c2ccc(Cl)cc2)o1)C(=O)c1cc2ccccc2o1,-40.1%
9,CC(=O)N1CCN(c2nnc(-c3ccc(C)cc3)c3ccccc23)CC1,-38.6%
10,O=C(Nc1cccc(C(=O)O)c1)/C(=C\c1ccccc1Cl)NC(=O)c1ccco1,6.89%
11,CCC(OCC(O)CN1CCCCC1)c1ccccc1.Cl (stereo not drawn),16.9%
12,C=CCN=C1N[C@@H](c2ccccc2)C(C(=O)OC)=C(C)N1CC,1.27%
13,COc1ccccc1NC(=O)Cc1coc2cc(C)ccc12,-13.1%
14,CCN(CC)CCn1c(=S)[nH]c2cc(Cl)ccc2c1=O,-63.2%
15,Oc1ccccc1CN1CCCC(N2CCc3ccccc3C2)C1 (stereo not drawn),-38.8%
16,C/C(=N\NC(=O)COc1ccc(C(C)(C)C)cc1)c1ccc(N2CCOCC2)cc1,5.99%
17,CCN(CC(=O)NCc1ccc(Cl)cc1)C(=O)/C=C/c1cc(OC)c(OC)c(OC)c1,3.83%
18,O=C(N/N=C\c1c(O)ccc2ccccc12)c1ccc(O)cc1,14.3%
19,Cc1ccccc1CN(CC(=O)Nc1cccc([N+](=O)[O-])c1)S(=O)(=O)c1ccc(Cl)cc1,15.1%

row,Compound,"hERG current change (%, negative = inhibition) at 10uM"
1,COc1ccccc1N1CCN(C(=O)c2cc3c(=O)n4cccc(C)c4nc3s2)CC1,-11.2%
2,CC(=O)c1cccc(CN2CCN(CCC(C)C)C(CCO)C2)c1 (stereo not drawn),-29%
3,O=C(Cn1nnc(-c2ccccc2Cl)n1)N/N=C/c1ccc(-c2cccc(Cl)c2)o1,2.26%
4,O=C(Nc1c2c(nn1-c1ccccc1)CS(=O)(=O)C2)c1ccccc1Br,-0.51%
5,COc1ccc(-n2nnnc2SC(C)C(N)=O)cc1 (stereo not drawn),8.68%
6,O=S(=O)(c1cccc(COc2c(Cl)cccc2Cl)c1)N1CCOCC1,-12%
7,COc1cccc(C2c3[nH]c4ccccc4c3CCN2Cc2cccn2-c2ncccn2)c1 (stereo not drawn),-76.1%
8,Cc1cc(=O)[nH]c(SCC(=O)Nc2nc(-c3ccccc3)c(-c3ccccc3)o2)n1,3.76%
9,O=C1CC(=O)Nc2cc(S(=O)(=O)N3CCN(c4ccc([N+](=O)[O-])cc4)CC3)ccc2N1,-66.8%
10,COc1cccc(-c2nc(C(=O)NCCCN3CCOCC3)cc3c2[nH]c2ccccc23)c1,-65.3%
11,Cc1cc(C(=O)N2CCN(c3ccc([N+](=O)[O-])cc3)CC2)no1,-70.6%
12,COCCn1cc(C(=O)c2ccccc2OCC(=O)Nc2cc(C)on2)cc(C#N)c1=O,10.3%
13,COc1cccc(CN(C)CC(=O)NCc2ccc(C)cc2)c1.O=C(O)C(=O)O,-49.3%
14,COCCn1nnnc1C(c1ccccc1OC)N1CCN(c2ccccc2)CC1.Cl (stereo not drawn),-4.6%
15,CCc1ccccc1NC(=O)COc1ccc2oc(-c3ccc(OC)cc3)cc(=O)c2c1,5.29%
16,Cc1ccc2nc(SCC(=O)N/N=C/c3ccco3)cc(C)c2c1,10.4%
17,Cc1ccc(-c2nn(C)c(=O)c3ccccc23)cc1S(=O)(=O)NCCN1CCOCC1,-2.69%
18,CCCCCCN=C(C)c1c(O)n(CCCC)c(=O)[nH]c1=O,-8.21%
19,CN(C)CCCN(C(=O)COc1ccccc1)c1nc2cc3c(cc2s1)OCO3.Cl,-65.4%
